# Source: PubChem BioAssay AID2061320 (National Center for Advancing Translational Sciences (NCATS), 2025)
# Inconclusive results are not listed. Active and inactive are the calls of the source. The call rests on the fitted dose curve; in most records, active means well fitted inhibition curve with a large enough effect; inconclusive means small, poorly fitted or top-dose-only effect; inactive means flat fitted curve, though single readings scatter.
# Assay: Identification of antibody-drug conjugate (ADC) payloads which are substrates of ATP-binding cassette drug efflux transporters: ABCG2-H460-MX20 cell line
# Conditions: H460-MX20 (ABCG2) viability, CellTiter-Glo, 48 h; series mostly up to 28.7 µM; activity change, negative = inhibition: at the top concentration
# Excerpt: Antibody-drug conjugates (ADCs) feature an antibody recognizing a specific protein joined to a potent toxic payload. Numerous antibody-drug conjugates have received FDA approval; however, clinical resistance arises. Resistance mechanisms include decreased expression or mutation of the antibody target, impaired payload release, or increased expression of ATP-binding cassette (ABC) efflux transporters associated with multidrug resistance. We therefore sought to characterize the interaction of ABC multidrug transporters with ADC payloads. We performed a high-throughput screen with 27 common ADC payloads using cells lines expressing ABC transporters P-glycoprotein (P-gp, encoded by ABCB1) or ABCG2 (encoded by ABCG2). Confirmatory assays were also performed using cells transfected to express P-gp, ABCG2, or MRP1 (encoded by ABCC1). Several commonly used ADC payloads were substrates of P-gp, including calicheamicin gamma1, monomethyl auristatin E, DM1, and DM4. All the pyrrolobenzodiazepines tested - SJG136, SGD-1882, SG2057, and SG3199 - were substrates of P-gp, ABCG2, and MRP1. […] These findings highlight the risk of transporter-mediated resistance with certain ADC payloads and underscore the importance of selecting payloads that evade ABC transporter recognition in future ADC development.
# HEK-293 cells were transfected with empty vector (pcDNA) or vector containing the human ABCB1 (MDR-19), ABCG2 (R-5), or ABCC1 gene (MRP1) and were maintained in EMEM with 2 mg/mL G418 added to maintain transporter expression. The HeLa derivative KB-3-1 and the P-gp overexpressing KB-8-5-11 subline were maintained in DMEM; KB-8-5-11 additionally received 100 ng/mL colchicine. H460 parental cells were obtained from the Division of Cancer Treatment and Diagnosis Tumor Repository, National Cancer Institute at Frederick, MD and were cultured in RPMI. The ABCG2 expressing subline H460 MX20 was generated by selecting H460 cells in 20 nM mitoxantrone. Media in all cases was supplemented with 10% FBS and 1% penicillin-streptomycin. We explored 27 common ADC payloads, in two orthogonal, paired cell line sets-a drug selected and transfected set for each transporter--to identify substrates of the ABC transporters P-gp and ABCG2. Compounds were sourced from Levena Biopharma (San Diego, CA), Selleck Chem (Houston, TX), ChemieTek (Indianapolis, IN), or Microsource Discovery Systems (Gaylordsville, CT). Screening was performed as previously described. Briefly, cells were plated at a density of 500 cells/well in 1536 well plates with compounds added using a 1536-head pin tool (Kalypsys, San Diego CA). Cells were incubated with cytotoxic drugs and processed with CellTiter Glo reagent (Promega, Madison, WI) to determine viability after 48 hours. P-gp substrates were identified by comparing compound activity between paired sets of low-expressing (sensitive) and over-expressing (resistant) cell lines.
SMILES,Potency,"activity change, negative = inhibition"
COc1cc2cc(c1Cl)N(C)C(=O)C[C@H](OC(=O)[C@H](C)N(C)C(=O)CCS)[C@]1(C)OC1[C@H](C)C1C[C@@](O)(NC(=O)O1)[C@H](OC)/C=C/C=C(\C)C2 (stereo partly specified),15000 nM (active),–
COc1cc2cc(C(=O)N3C[C@@H](CCl)c4c3cc(O)c3ccccc43)[nH]c2c(OC)c1OC,2.1 nM (active),–
CC[C@H](C)[C@@H]([C@@H](CC(=O)N1CCC[C@H]1[C@H](OC)[C@@H](C)C(=O)N[C@H](C)[C@@H](O)c1ccccc1)OC)N(C)C(=O)[C@@H](NC(=O)[C@H](C(C)C)N(C)C)C(C)C,598 nM (active),–
CC[C@H](C)[C@@H]1NC(=O)CNC(=O)[C@H]2Cc3c([nH]c4cc(O)ccc34)S(=O)C[C@H](NC(=O)CNC1=O)C(=O)N[C@@H](CC(N)=O)C(=O)N1C[C@H](O)C[C@H]1C(=O)N[C@@H]([C@@H](C)[C@@H](O)CO)C(=O)N2 (stereo partly specified),1060 nM (active),–
COc1cccc2c1C(=O)c1c(O)c3c(c(O)c1C2=O)C[C@@](O)(C(=O)CO)CC3OC1CC(N2CCOC(OC)C2)C(O)C(C)O1 (stereo partly specified),8.4 nM (active),–
CC[C@H](C)[C@H](NC(=O)[C@H]1CCCCN1C)C(=O)N(C)[C@H](C[C@@H](OC(C)=O)c1nc(C(=O)N[C@@H](Cc2ccccc2)C[C@H](C)C(=O)O)cs1)C(C)C,–,-25.4% (inactive)
